In the supplement of paper PMC10849652:
Targets with a hit are over-represented here; the source holds about 8,800 in all. About 0.5% of all pairs of compound and target were hits. A number with no mark means an inactive call.

Each target was assayed with Cn1cc(CNCC2CCN(c3ncc(C(=O)NO)cn3)CC2)c2ccccc21 [quisinostat] (assay: log2 fold change, soluble protein after heating vs DMSO (PISA); higher = thermal stabilisation; K562 lysate, 10 uM; active = over 0.2 and 3.5 SD of the protein, either way, in both replicates (recomputed)).
In short: (§1)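 K562 pellets were dounce-homogenised in PBS pH 7.4 with 1 mM MgCl2, and the crude extract at 1 mg/mL protein was treated with 10 μM compound for 30 min. Aliquots were heated for 3 min across 48°C-58°C, pooled, and brought to 0.5% NP-40 at 4°C; soluble protein was the supernatant after 21,000xg for 90 min. Soluble protein was quantified by TMTpro 16plex LC-MS/MS with channel sums equalised, and reported as log2 fold change in thermal stability against DMSO controls, with values from duplicates.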

Chain of UniProt Q9H089 (Q9H089 whole entry, looked up): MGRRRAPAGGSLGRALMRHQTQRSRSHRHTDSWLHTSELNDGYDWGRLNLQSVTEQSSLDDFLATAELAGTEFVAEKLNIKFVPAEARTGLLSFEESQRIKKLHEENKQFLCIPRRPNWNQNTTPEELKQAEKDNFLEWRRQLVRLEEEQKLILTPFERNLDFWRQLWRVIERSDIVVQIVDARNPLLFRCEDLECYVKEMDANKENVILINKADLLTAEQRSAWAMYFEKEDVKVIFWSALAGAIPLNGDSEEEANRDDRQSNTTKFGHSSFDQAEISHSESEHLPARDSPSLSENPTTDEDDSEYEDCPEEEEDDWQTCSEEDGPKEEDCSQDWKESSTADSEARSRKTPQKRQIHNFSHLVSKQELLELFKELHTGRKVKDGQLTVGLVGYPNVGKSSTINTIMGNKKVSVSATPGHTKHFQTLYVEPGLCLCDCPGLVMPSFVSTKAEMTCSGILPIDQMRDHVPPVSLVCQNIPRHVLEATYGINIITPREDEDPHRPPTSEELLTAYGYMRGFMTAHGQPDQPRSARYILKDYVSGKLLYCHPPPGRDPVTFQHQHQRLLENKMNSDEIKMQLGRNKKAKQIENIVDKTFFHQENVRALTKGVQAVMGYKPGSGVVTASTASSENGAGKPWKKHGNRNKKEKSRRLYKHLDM
Chain of UniProt Q15031 (Q15031 whole entry, looked up): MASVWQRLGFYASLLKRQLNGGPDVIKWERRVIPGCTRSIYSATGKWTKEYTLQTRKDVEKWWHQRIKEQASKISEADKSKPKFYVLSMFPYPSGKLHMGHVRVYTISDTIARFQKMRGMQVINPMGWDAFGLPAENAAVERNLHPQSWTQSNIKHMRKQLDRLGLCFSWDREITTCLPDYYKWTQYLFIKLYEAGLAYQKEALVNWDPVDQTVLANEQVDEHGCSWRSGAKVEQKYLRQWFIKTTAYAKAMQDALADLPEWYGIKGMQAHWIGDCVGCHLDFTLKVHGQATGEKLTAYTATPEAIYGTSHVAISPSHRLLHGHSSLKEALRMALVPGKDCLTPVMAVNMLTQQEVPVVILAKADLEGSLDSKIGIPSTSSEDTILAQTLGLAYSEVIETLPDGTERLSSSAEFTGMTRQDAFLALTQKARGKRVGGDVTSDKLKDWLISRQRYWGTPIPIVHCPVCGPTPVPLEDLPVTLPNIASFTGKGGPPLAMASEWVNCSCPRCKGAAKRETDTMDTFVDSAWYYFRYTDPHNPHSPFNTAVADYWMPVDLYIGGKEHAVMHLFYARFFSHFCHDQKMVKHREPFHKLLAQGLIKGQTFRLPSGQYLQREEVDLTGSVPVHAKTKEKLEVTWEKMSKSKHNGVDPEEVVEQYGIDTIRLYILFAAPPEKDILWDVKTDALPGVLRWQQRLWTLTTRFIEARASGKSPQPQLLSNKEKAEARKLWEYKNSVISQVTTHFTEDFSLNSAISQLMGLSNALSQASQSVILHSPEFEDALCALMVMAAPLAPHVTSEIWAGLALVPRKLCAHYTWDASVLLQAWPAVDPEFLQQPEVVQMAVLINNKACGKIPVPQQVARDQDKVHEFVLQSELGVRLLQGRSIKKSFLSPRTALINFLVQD
Chain of UniProt Q9GZY8 (Q9GZY8 whole entry, looked up): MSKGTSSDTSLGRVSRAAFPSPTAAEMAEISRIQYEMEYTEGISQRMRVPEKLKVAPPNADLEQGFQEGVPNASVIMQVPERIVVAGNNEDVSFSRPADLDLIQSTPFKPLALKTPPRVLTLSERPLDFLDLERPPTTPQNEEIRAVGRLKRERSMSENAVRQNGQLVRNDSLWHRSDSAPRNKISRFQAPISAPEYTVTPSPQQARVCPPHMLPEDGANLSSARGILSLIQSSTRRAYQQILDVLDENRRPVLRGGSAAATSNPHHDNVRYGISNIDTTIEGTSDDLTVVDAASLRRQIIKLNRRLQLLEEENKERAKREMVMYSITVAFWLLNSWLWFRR
Chain of UniProt Q8N5J2 (Q8N5J2 whole entry, looked up): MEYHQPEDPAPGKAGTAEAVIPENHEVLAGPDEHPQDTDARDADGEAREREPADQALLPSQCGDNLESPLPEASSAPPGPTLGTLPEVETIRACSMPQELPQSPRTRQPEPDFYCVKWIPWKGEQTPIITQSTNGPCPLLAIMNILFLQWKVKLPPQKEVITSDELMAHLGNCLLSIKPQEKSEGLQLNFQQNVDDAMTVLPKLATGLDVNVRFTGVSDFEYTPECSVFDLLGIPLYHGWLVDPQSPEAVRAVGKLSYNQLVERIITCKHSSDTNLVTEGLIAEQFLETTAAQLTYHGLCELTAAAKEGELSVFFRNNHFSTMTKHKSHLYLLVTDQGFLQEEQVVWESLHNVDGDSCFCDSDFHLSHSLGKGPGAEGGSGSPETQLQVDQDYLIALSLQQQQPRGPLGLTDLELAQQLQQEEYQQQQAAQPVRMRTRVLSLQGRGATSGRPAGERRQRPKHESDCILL
Chain of UniProt Q96RQ3 (Q96RQ3 whole entry, looked up): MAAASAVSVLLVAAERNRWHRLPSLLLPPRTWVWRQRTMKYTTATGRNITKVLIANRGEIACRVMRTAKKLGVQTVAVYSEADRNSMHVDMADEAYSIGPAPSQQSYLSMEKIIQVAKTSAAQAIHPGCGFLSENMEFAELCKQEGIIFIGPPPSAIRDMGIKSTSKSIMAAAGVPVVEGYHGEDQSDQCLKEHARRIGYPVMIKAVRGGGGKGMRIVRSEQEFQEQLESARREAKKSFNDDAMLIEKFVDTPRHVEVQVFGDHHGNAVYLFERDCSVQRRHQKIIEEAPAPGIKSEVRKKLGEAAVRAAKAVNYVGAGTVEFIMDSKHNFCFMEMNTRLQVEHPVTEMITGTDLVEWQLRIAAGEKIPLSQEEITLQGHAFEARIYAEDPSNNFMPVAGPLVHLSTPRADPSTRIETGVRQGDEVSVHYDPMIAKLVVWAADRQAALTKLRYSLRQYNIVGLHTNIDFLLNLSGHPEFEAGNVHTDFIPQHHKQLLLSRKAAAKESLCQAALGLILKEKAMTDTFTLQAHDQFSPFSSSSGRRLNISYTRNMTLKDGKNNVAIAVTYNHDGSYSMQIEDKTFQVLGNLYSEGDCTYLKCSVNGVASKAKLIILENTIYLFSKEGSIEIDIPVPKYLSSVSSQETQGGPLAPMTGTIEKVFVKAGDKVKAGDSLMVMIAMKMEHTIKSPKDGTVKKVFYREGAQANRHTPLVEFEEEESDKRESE
Chain of UniProt Q9NX58 (Q9NX58 whole entry, looked up): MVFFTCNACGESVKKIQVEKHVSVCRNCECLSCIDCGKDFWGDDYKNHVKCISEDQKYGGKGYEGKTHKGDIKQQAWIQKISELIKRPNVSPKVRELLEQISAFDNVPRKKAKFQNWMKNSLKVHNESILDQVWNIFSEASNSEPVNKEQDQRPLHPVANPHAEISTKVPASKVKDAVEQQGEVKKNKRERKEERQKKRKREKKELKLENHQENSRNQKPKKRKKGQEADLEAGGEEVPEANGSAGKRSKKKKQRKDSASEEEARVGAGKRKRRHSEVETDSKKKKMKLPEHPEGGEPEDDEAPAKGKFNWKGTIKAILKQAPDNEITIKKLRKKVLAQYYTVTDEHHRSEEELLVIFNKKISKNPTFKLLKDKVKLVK
Chain of UniProt Q8WV92 (Q8WV92 whole entry, looked up): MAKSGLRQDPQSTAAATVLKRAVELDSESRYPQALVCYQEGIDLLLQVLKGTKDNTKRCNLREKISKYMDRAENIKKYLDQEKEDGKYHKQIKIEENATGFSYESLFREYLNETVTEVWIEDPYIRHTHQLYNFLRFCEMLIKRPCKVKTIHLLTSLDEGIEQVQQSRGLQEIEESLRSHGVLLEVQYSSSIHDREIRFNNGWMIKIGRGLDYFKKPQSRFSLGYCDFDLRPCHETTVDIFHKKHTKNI
Chain of UniProt Q08380 (Q08380 whole entry, looked up): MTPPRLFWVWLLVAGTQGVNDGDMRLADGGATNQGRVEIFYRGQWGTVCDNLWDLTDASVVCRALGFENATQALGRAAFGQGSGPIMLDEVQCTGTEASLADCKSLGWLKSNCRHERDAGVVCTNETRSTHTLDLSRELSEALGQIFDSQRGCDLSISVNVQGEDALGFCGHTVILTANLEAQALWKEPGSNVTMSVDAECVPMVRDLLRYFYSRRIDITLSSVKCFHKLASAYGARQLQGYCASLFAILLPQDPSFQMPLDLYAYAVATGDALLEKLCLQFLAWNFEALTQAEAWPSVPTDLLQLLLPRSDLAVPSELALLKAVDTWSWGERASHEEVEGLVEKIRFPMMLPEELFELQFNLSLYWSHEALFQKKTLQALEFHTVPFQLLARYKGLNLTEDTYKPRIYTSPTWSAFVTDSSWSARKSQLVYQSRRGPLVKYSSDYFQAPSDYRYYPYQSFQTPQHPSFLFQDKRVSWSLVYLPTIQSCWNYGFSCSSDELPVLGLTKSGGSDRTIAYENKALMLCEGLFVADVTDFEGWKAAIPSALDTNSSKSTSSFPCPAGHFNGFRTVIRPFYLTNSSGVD
Chain of UniProt Q9BTE3 (Q9BTE3 whole entry, looked up): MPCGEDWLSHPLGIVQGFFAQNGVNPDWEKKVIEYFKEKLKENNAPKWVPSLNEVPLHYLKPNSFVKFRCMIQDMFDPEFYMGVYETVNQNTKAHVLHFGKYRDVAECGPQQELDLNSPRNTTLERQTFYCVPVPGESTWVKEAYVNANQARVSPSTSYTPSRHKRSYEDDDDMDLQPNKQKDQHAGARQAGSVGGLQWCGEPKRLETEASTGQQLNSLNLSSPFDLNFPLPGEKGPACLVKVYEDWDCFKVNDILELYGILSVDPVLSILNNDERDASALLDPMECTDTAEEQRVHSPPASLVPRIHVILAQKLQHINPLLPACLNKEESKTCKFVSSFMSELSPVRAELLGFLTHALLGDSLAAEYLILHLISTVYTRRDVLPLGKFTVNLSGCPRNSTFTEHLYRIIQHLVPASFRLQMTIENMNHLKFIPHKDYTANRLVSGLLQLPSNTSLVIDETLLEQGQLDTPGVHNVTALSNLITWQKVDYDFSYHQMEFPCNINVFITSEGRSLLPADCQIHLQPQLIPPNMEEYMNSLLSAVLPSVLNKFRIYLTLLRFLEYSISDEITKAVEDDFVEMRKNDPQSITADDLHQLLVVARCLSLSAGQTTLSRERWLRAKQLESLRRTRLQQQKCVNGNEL

Target | log2 fold change
MITD1 (UniProt Q8WV92) | 0.027
LYRM4 (UniProt Q9HD34) | -0.093
LSG1 (UniProt Q9H089) | -0.091
MED8 isoform 2 (UniProt Q96G25) | -0.043
LARP4B (UniProt Q92615) | -0.026
MPDZ (UniProt O75970) | -0.084
LGALS3BP (UniProt Q08380) | -0.007
MCMBP (UniProt Q9BTE3) | -0.039
MIPEP (UniProt Q99797) | 0.45 (active)
MED17 (UniProt Q9NVC6) | -0.033
MLH1 (UniProt P40692) | -0.043
LIG4 (UniProt P49917) | -0.085
MPZL1 (UniProt O95297) | 0.071
MAPK9 (UniProt P45984) | 0.004
MAP2K7 isoform 4 (UniProt O14733) | 0.001
MFF isoform 2 (UniProt Q9GZY8) | 0.002
LYAR (UniProt Q9NX58) | 0.003
MECR (UniProt Q9BV79) | 0.07
MAPKAPK3 (UniProt Q16644) | 0.01
MAP3K4 (UniProt Q9Y6R4) | -0.078

Target | log2 fold change
MAST4 (UniProt O15021) | 0.104
MINDY1 isoform 3 (UniProt Q8N5J2) | -0.006
LYSMD3 (UniProt Q7Z3D4) | -0.037
LARS2 (UniProt Q15031) | 0.028
MCCC1 (UniProt Q96RQ3) | -0.049
MIF (UniProt P14174) | 0.058
LAMP1 (UniProt P11279) | -0.113
MED12 isoform 2 (UniProt Q93074) | -0.05
MAP4 (UniProt E7EVA0) | -0.271 (active)
MED10 (UniProt Q9BTT4) | 0.04
KLC2 (UniProt Q9H0B6) | -0.017
LRWD1 (UniProt Q9UFC0) | -0.132
MBD2 (UniProt Q9UBB5) | -0.014
LARS (UniProt Q9P2J5) | -0.005
MON2 isoform 5 (UniProt Q7Z3U7) | -0.074
MAD2L1BP isoform 3 (UniProt Q15013) | -0.066
MLLT11 (UniProt Q13015) | -0.029
LIG3 (UniProt P49916) | -0.024
LIMS1 isoform 3 (UniProt P48059) | 0.255 (active)

Each target was assayed with Cn1cncc1[C@@](N)(c1ccc(Cl)cc1)c1ccc2c(c1)c(-c1cccc(Cl)c1)cc(=O)n2C [tipifarnib] in the same assay as above.
In short: as §1

Target | log2 fold change
MITD1 (UniProt Q8WV92) | 0.022
LYRM4 (UniProt Q9HD34) | -0.028
LSG1 (UniProt Q9H089) | -0.004
MED8 isoform 2 (UniProt Q96G25) | 0.081
LARP4B (UniProt Q92615) | 0
MPDZ (UniProt O75970) | 0.328
LGALS3BP (UniProt Q08380) | -0.123
MCMBP (UniProt Q9BTE3) | 0.024
MIPEP (UniProt Q99797) | 0.033
MED17 (UniProt Q9NVC6) | -0.075
MLH1 (UniProt P40692) | 0.005
LIG4 (UniProt P49917) | 0.038
MPZL1 (UniProt O95297) | 0.035
MAPK9 (UniProt P45984) | -0.028
MAP2K7 isoform 4 (UniProt O14733) | -0.024
MFF isoform 2 (UniProt Q9GZY8) | -0.004
LYAR (UniProt Q9NX58) | 0
MECR (UniProt Q9BV79) | -0.009
MAPKAPK3 (UniProt Q16644) | 0.017
MAP3K4 (UniProt Q9Y6R4) | -0.015

Target | log2 fold change
MAST4 (UniProt O15021) | 0.012
MINDY1 isoform 3 (UniProt Q8N5J2) | 0.022
LYSMD3 (UniProt Q7Z3D4) | 0.352 (active)
LARS2 (UniProt Q15031) | -0.085
MCCC1 (UniProt Q96RQ3) | 0.031
MIF (UniProt P14174) | 0.061
LAMP1 (UniProt P11279) | -0.012
MED12 isoform 2 (UniProt Q93074) | 0.005
MAP4 (UniProt E7EVA0) | -0.031
MED10 (UniProt Q9BTT4) | -0.066
KLC2 (UniProt Q9H0B6) | 0.063
LRWD1 (UniProt Q9UFC0) | 0.007
MBD2 (UniProt Q9UBB5) | -0.011
LARS (UniProt Q9P2J5) | -0.006
MON2 isoform 5 (UniProt Q7Z3U7) | -0.004
MAD2L1BP isoform 3 (UniProt Q15013) | 0.018
MLLT11 (UniProt Q13015) | -0.204
LIG3 (UniProt P49916) | -0.004
LIMS1 isoform 3 (UniProt P48059) | 0.002
